# Counter-ions that a name gives are not always drawn. ± gives the standard deviation of the averaged measurements.
# Tested on: mESC LDLR-Dup GFP reporter (SpCas9 MH-deletion repair)
# Experiment: fraction of GFP+ cells relative to DMSO control (fold change); higher = more MH-deletion repair to in-frame LDLR (or more editing)
# Conditions: 2 µM; 7 days post-transfection
row,SMILES,fraction of GFP+ cells
1,Cc1nc2c(O)cccc2c(=O)[nH]1,0.926 ± 0.11
2,"C[C@@H](CN1CC(=O)NC(=O)C1)N1CC(=O)NC(=O)C1 [Dexrazoxane HCl (ICRF-187, ADR-529)]",1.05 ± 0.24
3,Cc1nc(N)sc1-c1ccnc(Nc2ccc(N3CCOCC3)cc2)n1,0.334 ± 0.28
4,O=C1CCc2c(ccc3ccccc23)O1 [Splitomicin],0.636 ± 0.11
5,S=P(N1CC1)(N1CC1)N1CC1 [Thiotepa],0.905 ± 0.27
6,C/C(=C\C(=O)OCCCCCCCCC(=O)O)C[C@@H]1OC[C@H](C[C@@H]2O[C@H]2[C@@H](C)[C@H](C)O)[C@@H](O)[C@H]1O [Mupirocin],1.12 ± 0.3
7,COc1cc(Br)c(Nc2nc(-c3c(C)nc4ncccn34)cs2)c(Br)c1,0.111 ± 0.028
8,CNC1CCCN(c2c(F)cc3c(=O)c(C(=O)O)cn(C4CC4)c3c2OC)C1 (stereo not given) [Balofloxacin],0.978 ± 0.15
9,NC(=O)c1cccnc1 [Nicotinamide (Vitamin B3)],1.74 ± 0.82
10,O=c1c(O)c(-c2ccc(O)c(O)c2)oc2cc(O)ccc12 [Fisetin],1.39 ± 0.39
11,O=C1NCCc2[nH]c(-c3ccncc3)cc21,1.61 ± 0.078
12,Nc1nc(F)nc2c1ncn2[C@@H]1O[C@H](COP(=O)(O)O)[C@@H](O)[C@@H]1O [Fludarabine Phosphate],0.855 ± 0.23
13,COc1cc(Cc2cnc(N)nc2N)cc(OC)c1OC [Trimethoprim],0.773 ± 0.079
14,O=c1nc(N2CCOCC2)oc2c(-c3cccc4c3sc3ccccc34)cccc12,0.761 ± 0.24
15,Oc1nc(-c2ccc(C(F)(F)F)cc2)nc2c1CSCC2,0.752 ± 0.014
16,C[C@H](CN(C)C)Oc1nc(Nc2cc3cccc(Cl)c3cn2)cnc1C#N,1.28 ± 0.15
17,Nc1ccc(O)c(C(=O)O)c1 [Mesalamine],0.933 ± 0.049
18,CSc1ccc(C(=O)/C=C/c2cc(C)c(OC(C)(C)C(=O)O)c(C)c2)cc1 [Elafibranor],1.63 ± 0.59
19,O=C(NCCN1CCOCC1)Nc1ccc(C(=O)/C=C/c2cccc(N3CCOCC3)n2)cc1,1.18 ± 0.16
20,Nc1[nH]cnc2ncnc1-2 [Adenine],0.896 ± 0.31
21,CC(C)(O)[C@@H]1CC[C@](C)([C@H]2[C@@H](O)C[C@@]3(C)[C@@H]4C[C@H](O)[C@H]5C(C)(C)[C@@H](O)CC[C@@]56C[C@@]46CC[C@]23C)O1 [Cycloastragenol],0.966 ± 0.08
22,CCN1/C(=C/C(C)=O)Sc2ccc(OC)cc21,0.802 ± 0.095
23,Cc1ccc(C)c(OCCCC(C)(C)C(=O)O)c1 [Gemfibrozil],1.46 ± 0.29
24,CC(C)=CCC[C@](C)(O)[C@H]1CC[C@]2(C)[C@@H]1[C@H](O)C[C@@H]1[C@@]3(C)CC[C@H](O)C(C)(C)[C@@H]3[C@@H](O)C[C@]12C [(20S)-Protopanaxatriol],1.02 ± 0.14
25,C[C@H]1COc2c(N3CCN(C)CC3)c(F)cc3c(=O)c(C(=O)O)cn1c23 [Levofloxacin hydrate],0.935 ± 0.12

# Reference: the supplement of paper PMC8387472
